# The supplement of paper PMC10849652
# The full data set covers some 7,900 targets. This sample favours those with a hit. About 0.6% of all pairs of compound and target were hits. Unmarked numbers belong to inactive results.
# Legend:
# Experiment in all cases: log2 fold change, soluble protein after heating vs DMSO (PISA); higher = thermal stabilisation; K562 cells, 10 uM, 30 min; active = over 0.2 and 3.5 SD of the protein, either way, in both replicates (recomputed)
# erlotinib = compound: C#Cc1cccc(Nc2ncnc3cc(OCCOC)c(OCCOC)cc23)c1 [erlotinib]
# Outline: (§1)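 K562 cells at 2×10^6 cells/mL were treated for 30 min with 10 μM compound, and aliquots were heated for 3 min over 48°C-58°C before pooling. Extraction used PBS with 0.5% NP-40 at 4°C, and soluble protein was the supernatant after 21,000xg for 90 min, measured by TMTpro 16plex LC-MS/MS with channel sums equalised. Thermal stability values, relative to control samples and from duplicates, are log2 fold changes.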
# [1] = compound: C/C(=N\NC(=O)C1=CC(=CC=C1)S(=O)(=O)N2CCOCC2)/C3=C(C=CC(=C3)Cl)O
# Outline: as §1
# [2] = compound: C1=CC(=C(C=C1Cl)C2=NC3=NC=CN=C3C(=N2)NC4=CC=NC=C4)F
# Outline: as §1
# [3] = compound: C1=CC(=CC=C1C2=NC3=C(N2)C=C(C=C3)C(=O)N)OC4=CC=C(C=C4)Cl
# Outline: as §1
# [4] = compound: C1=CC2=C(C=CC(=C2)/C=C\3/C(=O)NC(=NCC4=CC=CS4)S3)N=C1
# Outline: as §1
# [5] = compound: C1=CC2=NC=CN=C2C=C1/C=C/3\C(=O)NC(=O)S3
# Outline: as §1
# [6] = compound: C1=CC=C(C=C1)C2=NC(=C(N2)C3=CC=NC=C3)C4=CC(=C(C=C4)Cl)O
# Outline: as §1
# [7] = compound: C1=CC=C2C(=C1)C3=NNC4=CC=CC(=C43)C2=O
# Outline: as §1
# [8] = compound: C1CCN(C1)C(=O)NC2=CC=CC(=C2)NC3=NC=C(C(=N3)NCCC4=CN=CN4)Br
# Outline: as §1
# [9] = compound: C1CN(CCC1(CC2=CC=C(C=C2)Cl)N)C3=NC=NC4=C3C=CN4
# Outline: as §1
# Sequence of UniProt P18146 (P18146 whole entry, looked up): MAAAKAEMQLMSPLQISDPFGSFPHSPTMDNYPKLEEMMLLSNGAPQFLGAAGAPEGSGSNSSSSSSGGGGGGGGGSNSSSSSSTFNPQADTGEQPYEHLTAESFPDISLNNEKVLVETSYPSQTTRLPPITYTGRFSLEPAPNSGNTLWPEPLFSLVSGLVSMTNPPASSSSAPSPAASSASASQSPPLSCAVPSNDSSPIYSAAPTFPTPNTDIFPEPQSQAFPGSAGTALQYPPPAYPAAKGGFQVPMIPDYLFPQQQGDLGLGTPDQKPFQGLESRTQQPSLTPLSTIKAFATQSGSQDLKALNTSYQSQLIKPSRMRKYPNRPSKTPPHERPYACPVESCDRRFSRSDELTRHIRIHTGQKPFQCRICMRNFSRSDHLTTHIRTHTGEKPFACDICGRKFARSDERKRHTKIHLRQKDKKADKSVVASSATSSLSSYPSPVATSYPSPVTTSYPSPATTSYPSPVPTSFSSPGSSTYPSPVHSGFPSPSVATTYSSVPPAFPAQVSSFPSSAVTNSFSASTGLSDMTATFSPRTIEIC
# Sequence of UniProt Q13011 (Q13011 whole entry, looked up): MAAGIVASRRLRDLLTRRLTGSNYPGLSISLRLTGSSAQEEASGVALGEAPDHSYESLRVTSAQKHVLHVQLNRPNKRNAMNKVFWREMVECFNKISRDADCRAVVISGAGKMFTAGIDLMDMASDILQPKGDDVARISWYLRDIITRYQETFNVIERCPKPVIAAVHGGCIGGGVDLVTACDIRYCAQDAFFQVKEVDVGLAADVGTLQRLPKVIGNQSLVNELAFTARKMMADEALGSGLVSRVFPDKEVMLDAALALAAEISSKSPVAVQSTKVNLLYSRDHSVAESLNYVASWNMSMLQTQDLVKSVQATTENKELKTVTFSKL
# Sequence of UniProt Q9NRY5 (Q9NRY5 whole entry, looked up): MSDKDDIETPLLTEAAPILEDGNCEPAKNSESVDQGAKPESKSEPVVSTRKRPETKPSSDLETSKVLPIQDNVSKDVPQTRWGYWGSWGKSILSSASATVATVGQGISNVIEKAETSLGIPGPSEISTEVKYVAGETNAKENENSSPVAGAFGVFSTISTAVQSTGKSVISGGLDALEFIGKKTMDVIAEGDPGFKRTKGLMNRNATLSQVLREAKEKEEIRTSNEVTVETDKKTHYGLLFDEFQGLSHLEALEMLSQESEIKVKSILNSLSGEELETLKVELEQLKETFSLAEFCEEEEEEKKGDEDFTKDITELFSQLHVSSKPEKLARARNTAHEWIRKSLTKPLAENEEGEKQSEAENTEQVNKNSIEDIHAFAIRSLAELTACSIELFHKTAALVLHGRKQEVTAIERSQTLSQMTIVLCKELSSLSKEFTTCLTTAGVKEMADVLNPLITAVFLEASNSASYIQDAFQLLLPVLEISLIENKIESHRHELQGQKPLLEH
# Sequence of UniProt Q96GG9 (Q96GG9 whole entry, looked up): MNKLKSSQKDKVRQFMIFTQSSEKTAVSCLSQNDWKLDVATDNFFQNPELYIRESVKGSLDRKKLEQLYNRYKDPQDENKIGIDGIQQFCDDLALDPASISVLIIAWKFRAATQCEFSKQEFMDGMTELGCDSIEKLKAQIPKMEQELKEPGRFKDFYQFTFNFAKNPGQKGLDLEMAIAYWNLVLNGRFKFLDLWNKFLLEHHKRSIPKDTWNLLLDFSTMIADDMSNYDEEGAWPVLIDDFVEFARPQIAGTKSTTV
# Sequence of UniProt P23919 (P23919 whole entry, looked up): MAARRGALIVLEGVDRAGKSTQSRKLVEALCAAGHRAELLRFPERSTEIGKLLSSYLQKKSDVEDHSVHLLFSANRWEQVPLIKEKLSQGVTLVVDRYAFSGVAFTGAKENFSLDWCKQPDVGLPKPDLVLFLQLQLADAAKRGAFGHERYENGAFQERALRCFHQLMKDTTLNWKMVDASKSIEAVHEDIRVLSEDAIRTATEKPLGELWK
# Sequence of UniProt Q01780 (Q01780 whole entry, looked up): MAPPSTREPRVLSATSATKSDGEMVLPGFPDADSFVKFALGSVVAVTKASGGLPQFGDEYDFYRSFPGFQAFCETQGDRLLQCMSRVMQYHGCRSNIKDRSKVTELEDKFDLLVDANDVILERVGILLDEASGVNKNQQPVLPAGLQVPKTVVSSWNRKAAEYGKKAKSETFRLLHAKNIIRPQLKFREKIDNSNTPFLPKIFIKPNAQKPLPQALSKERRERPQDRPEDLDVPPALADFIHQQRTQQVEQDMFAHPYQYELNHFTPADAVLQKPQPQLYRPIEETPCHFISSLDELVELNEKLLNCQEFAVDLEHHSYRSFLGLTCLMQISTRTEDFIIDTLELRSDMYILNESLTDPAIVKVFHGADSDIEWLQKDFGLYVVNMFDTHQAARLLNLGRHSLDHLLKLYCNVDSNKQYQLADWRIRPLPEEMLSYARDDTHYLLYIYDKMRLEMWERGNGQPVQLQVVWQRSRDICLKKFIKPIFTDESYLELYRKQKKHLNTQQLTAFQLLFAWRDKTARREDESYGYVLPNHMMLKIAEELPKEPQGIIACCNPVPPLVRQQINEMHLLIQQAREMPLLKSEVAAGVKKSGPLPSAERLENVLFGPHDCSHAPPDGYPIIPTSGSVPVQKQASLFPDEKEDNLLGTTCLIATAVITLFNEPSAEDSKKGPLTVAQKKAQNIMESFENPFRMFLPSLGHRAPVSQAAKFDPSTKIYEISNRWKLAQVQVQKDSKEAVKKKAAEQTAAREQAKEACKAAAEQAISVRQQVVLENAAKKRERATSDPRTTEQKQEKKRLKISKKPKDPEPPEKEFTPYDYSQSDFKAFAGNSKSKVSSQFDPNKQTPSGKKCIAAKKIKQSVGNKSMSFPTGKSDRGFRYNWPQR
# Sequence of UniProt Q8TCE6 (Q8TCE6 whole entry, looked up): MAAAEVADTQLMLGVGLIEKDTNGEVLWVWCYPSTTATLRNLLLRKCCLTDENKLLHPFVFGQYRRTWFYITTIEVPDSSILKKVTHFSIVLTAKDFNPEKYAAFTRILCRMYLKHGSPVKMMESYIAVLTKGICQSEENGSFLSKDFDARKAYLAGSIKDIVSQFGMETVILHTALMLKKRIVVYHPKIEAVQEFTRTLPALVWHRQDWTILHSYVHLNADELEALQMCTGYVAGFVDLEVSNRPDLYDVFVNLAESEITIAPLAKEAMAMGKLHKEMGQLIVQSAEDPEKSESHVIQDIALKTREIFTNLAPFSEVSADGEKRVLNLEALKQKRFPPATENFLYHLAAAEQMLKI
# Sequence of UniProt P98082 (P98082 whole entry, looked up): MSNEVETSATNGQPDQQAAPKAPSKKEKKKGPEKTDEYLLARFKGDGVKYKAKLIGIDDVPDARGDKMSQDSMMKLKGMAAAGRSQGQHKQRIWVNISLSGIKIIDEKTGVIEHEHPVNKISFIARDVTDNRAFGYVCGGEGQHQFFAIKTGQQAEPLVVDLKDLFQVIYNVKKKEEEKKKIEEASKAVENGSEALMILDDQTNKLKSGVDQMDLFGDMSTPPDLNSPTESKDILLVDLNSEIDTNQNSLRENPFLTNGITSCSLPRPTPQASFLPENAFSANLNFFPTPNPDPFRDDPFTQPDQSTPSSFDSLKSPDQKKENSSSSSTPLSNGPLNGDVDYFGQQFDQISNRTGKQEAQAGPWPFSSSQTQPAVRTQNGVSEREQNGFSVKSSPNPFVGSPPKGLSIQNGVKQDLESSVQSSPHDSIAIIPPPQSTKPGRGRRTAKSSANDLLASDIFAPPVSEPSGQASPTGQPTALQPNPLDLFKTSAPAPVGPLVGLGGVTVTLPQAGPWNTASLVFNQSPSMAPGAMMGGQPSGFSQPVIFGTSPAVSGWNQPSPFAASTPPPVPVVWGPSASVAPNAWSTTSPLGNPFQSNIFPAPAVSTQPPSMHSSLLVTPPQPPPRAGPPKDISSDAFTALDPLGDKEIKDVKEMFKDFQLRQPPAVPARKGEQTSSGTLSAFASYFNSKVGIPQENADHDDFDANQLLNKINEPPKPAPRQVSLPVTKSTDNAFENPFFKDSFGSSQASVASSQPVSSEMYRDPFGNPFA
# Sequence of UniProt Q6UX04 (Q6UX04 whole entry, looked up): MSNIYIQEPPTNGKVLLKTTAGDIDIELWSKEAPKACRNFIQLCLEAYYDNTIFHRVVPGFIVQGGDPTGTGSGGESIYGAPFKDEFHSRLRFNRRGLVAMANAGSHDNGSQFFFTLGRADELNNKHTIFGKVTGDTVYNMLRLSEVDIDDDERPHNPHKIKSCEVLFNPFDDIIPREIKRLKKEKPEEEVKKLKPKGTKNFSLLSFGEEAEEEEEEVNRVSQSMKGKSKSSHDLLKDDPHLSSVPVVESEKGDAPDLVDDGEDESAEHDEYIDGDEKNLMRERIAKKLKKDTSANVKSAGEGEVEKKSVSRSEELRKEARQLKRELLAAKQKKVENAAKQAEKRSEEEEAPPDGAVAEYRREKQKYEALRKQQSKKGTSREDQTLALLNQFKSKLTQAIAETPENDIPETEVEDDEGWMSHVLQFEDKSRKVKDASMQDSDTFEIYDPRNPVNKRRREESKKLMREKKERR
# Sequence of UniProt Q9H4H8 (Q9H4H8 whole entry, looked up): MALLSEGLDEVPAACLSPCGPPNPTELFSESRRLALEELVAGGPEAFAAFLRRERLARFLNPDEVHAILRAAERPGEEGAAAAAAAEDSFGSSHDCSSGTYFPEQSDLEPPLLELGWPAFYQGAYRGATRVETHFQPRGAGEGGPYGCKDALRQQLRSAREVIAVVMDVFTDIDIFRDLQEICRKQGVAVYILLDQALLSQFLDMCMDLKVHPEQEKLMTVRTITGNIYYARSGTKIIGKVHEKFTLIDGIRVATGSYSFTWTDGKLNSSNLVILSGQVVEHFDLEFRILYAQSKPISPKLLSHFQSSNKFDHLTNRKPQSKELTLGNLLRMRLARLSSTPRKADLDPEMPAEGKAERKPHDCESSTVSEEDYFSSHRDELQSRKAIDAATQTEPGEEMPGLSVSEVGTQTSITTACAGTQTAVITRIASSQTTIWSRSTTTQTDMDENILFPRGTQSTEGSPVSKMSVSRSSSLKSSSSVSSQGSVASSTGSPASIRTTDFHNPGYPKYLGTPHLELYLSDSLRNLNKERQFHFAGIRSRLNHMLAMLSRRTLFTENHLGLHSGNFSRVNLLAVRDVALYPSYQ
Target,log2 fold change (erlotinib),log2 fold change [1],log2 fold change [2],log2 fold change [3],log2 fold change [4],log2 fold change [5],log2 fold change [6],log2 fold change [7],log2 fold change [8],log2 fold change [9]
EEF1G isoform 2 (UniProt P26641),-0.051,0.062,-0.009,-0.016,-0.036,-0.021,0.083,0.012,0.001,-0.031
DDB1 (UniProt Q16531),-0.03,0.006,0.009,0.022,0.003,0.014,-0.019,-0.032,0.018,0.04
FAM83D (UniProt Q9H4H8),0.035,0.027,-0.124,-0.015,-0.016,0.02,0.086,0.059,-0.071,-0.062
DIAPH1 (UniProt O60610),0.072,0.058,-0.109,-0.037,0.031,0.04,0.067,0.006,-0.072,-0.235
DNM2 (UniProt P50570),0.042,0.065,0.01,-0.025,0.046,-0.001,0.019,0.033,0.015,-0.003
DNTTIP2 (UniProt Q5QJE6),-0.111,-0.186,-0.242,0.038,0.005,-0.043,-0.069,-0.269,-0.004,-0.111
ERCC6 (UniProt Q03468),-0.036,0.06,0.028,-0.063,-0.096,-0.224,-0.052,0.003,-0.065,0.106
CUEDC2 (UniProt Q9H467),0.016,-0.023,0.047,0.023,-0.021,0.117,-0.074,0.008,-0.071,-0.006
DYNC1I2 isoform 5 (UniProt Q13409),-0.009,-0.016,-0.033,0.003,0.025,-0.006,0.057,0.016,0.007,0.018
EXOC7 (UniProt Q9UPT5),0.032,0.074,0.001,-0.042,0.048,0.016,0.011,-0.016,-0.023,-0.014
ECH1 (UniProt Q13011),-0.027,0.053,0.243,0,0.126,-0.018,0.541 (active),0.361 (active),-0.028,-0.064
DBT (UniProt P11182),-0.041,-0.019,-0.021,0.049,-0.03,0.038,0.099,-0.01,-0.006,-0.065
ERLIN2 (UniProt O94905),-0.073,-0.075,-0.054,-0.014,-0.012,0.027,0.021,-0.054,-0.002,-0.097
EDEM2 (UniProt Q9BV94),-0.025,0.023,-0.009,0.09,0.132,-0.318,0.012,0.081,-0.018,0.05
CYFIP1 (UniProt Q7L576),-0.016,0.066,0.07,0.018,0.002,0.026,0.003,-0.016,0.005,0.059
ERLIN1 (UniProt O75477),-0.081,0.013,-0.097,-0.001,-0.015,-0.011,-0.006,-0.047,0.008,-0.124
DENND10 (UniProt Q8TCE6),-0.01,-0.005,-0.049,-0.08,-0.051,0.018,0,-0.04,0.063,0.083
EFL1 (UniProt Q7Z2Z2),0,0.051,0.027,0.002,0.013,0.002,0.053,0.043,0.027,0.013
EGR1 (UniProt P18146),-0.105,0.001,0.071,0.176,0.208,0.088,-0.28,-0.474,0.118,-0.121
EXOSC10 (UniProt Q01780),1.07,-0.86 (active),0.136,0.008,0.078,-0.101,-0.444,-0.055,0.052,0.067
CTSB (UniProt P07858),0.021,-0.037,0.026,0.003,0.038,0.016,0.009,-0.017,0.007,0.04
DTYMK (UniProt P23919),-0.007,0.025,0.013,0.04,-0.027,0.044,-0.017,0.095,0.015,0.016
EVC2 (UniProt Q86UK5),-0.01,-0.044,-0.013,-0.035,-0.069,-0.019,-0.002,0.061,-0.042,-0.117
DAB2 (UniProt P98082),0.107,0.112,0.01,-0.035,0.037,0.008,0.002,0.019,-0.156,-0.006
DCUN1D1 (UniProt Q96GG9),-0.038,0.052,0.041,-0.009,0.015,0.001,0.021,-0.014,-0.017,0.024
EBNA1BP2 (UniProt Q99848),-0.041,-0.149,-0.466,0.034,0.042,0.052,-0.047,-0.134,0.048,-0.414
CWC27 (UniProt Q6UX04),0.084,-0.023,0.055,-0.049,0.021,0.02,0.041,-0.102,-0.086,-0.053
E2F4 (UniProt Q16254),0.021,-0.003,0.019,-0.003,0.029,0.043,-0.064,-0.02,-0.071,-0.022
FAM114A2 (UniProt Q9NRY5),-0.001,0.051,0.055,-0.002,0.008,0.067,-0.018,-0.04,-0.002,-0.021
DHRS3 (UniProt O75911),0.116,0.041,0.11,0.018,0.155,-0.037,0.024,0.074,0.005,0.191
